Compound activity: PubChem, several laboratories
In the library only some 2.1% were active in any assay of this set; here they are far more common.
PLC-beta3 inh: human PLC-beta3 inhibitors, primary screen, biochemical, fluorescence; 1-phosphatidylinositol 4,5-bisphosphate phosphodiesterase beta-3 (Homo sapiens), Q01970; Purified PLC-beta3, fluorogenic substrate; inhibition, % at 12.2 µM; actives 0.18% (n = 370,000);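 also: 0% = median of compound wells on plate and 100% = full blocker control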
ADAM17 inh: ADAM17 inhibitors, primary screen, biochemical, QFRET | Disintegrin and metalloproteinase domain-containing protein 17 (Homo sapiens), P78536 | recombinant ADAM17, EDANS/DABCYL FRET peptide cleavage | inhibition, % at 6.95 µM | actives 0.83% (n = 370,000) | AID 720648, 2013;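 active = inhibition above the mean of compounds lying between control limits plus 3 SD, set per campaign, cut at about 8.5% in these data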;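 also: 0% = DMSO-only wells as the low control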
ADAM10 inh: human ADAM10 inhibitors, primary screen, biochemical, QFRET, HTS; Disintegrin and metalloproteinase domain-containing protein 10 (Homo sapiens), O14672; AID 720582, 2013; inhibition, % at 7 µM; actives 0.62% (n = 370,000); recombinant ADAM10, EDANS/DABCYL FRET peptide cleavage, 3 h;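 active = inhibition above a per-campaign cutoff equal to the mean of compounds falling between control-based bounds plus 3 SD, cut at about 20% in these data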;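 also: 0% = DMSO wells while the 100% control is not disclosed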
PLC-gamma1 inh: PLC-gamma1 enzyme inhibitors, primary screen, biochemical, fluorescence, purified enzyme | inhibition, % at 12.2 µM | fluorogenic substrate | actives 0.84% (n = 370,000) | 1-phosphatidylinositol 4,5-bisphosphate phosphodiesterase gamma-1 (Homo sapiens), P19174; in the data active = inhibition above about 9.5%
Rce1 inh: yeast Rce1p protease inhibitors, primary screen, biochemical, fluorescence, cell-free homogeneous | yeast membranes, quenched prenylated peptide cleavage fluorescence | calls only | actives 0.27% (n = 290,000);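 active = fall in fluorescence gain of 50% or more versus controls, with final raw signal at or below 3038400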;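 also: plate controls were neutral control wells for no effect and wells lacking membranes for full effect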
PLCgamma1 ctr: PLC-gamma1 enzyme inhibitors, counter-screen for PLC-beta3 inhibitor project, biochemical, fluorescence. actives 3.1% (n = 3,300). purified PLC-gamma1, fluorogenic substrate. shares compounds with PLC-gamma1 inh. inhibition, % at 12.3 µM. AID 743258, 2014; in the data active = inhibition above about 9.5%
PLCbeta3 conf: PLC-beta3 inhibitor confirmation, biochemical, fluorescence, purified enzyme; shares compounds with PLC-gamma1 inh; fluorogenic substrate fluorescence; inhibition, % at 12.3 µM; actives 1% (n = 3,300); AID 743261, 2014
Numbers without * were called inactive. Rule as the data show it, unless noted: active = inhibition above about 11%; inactive = the rest.

N#CC1(NC(=O)CSc2nc3ccccc3s2)CCCCC1 was read as PLC-beta3 inh 4, ADAM17 inh 5, ADAM10 inh 6, PLC-gamma1 inh 12*, PLCgamma1 ctr -2 and PLCbeta3 conf 5.
`CCc1ccccc1NC(=O)CCC(=O)N1CCN(C(C)=O)CC1` gave PLC-beta3 inh 5, ADAM17 inh -1, ADAM10 inh -2 and PLC-gamma1 inh 2.
COc1ccccc1CNc1ncccn1 was read as PLC-beta3 inh 1, ADAM17 inh 5, ADAM10 inh 10, PLC-gamma1 inh 9.7*, Rce1 inh inactive, PLCgamma1 ctr -2 and PLCbeta3 conf 2.
`COC(=O)[C@H]1[C@H](CCc2ccccc2)NC(=O)N(Cc2ccccc2)[C@@H]1C` gave PLC-beta3 inh 1, ADAM17 inh -2, ADAM10 inh 6, PLC-gamma1 inh 4 and Rce1 inh inactive.
For CCn1c(SCC(=O)Nc2ccccc2OC)nc2ccccc2c1=O the results were PLC-beta3 inh 4, ADAM17 inh 1, ADAM10 inh 15, PLC-gamma1 inh 11*, Rce1 inh inactive, PLCgamma1 ctr -9 and PLCbeta3 conf -5.
For CC1Sc2ccc(S(=O)(=O)N3CCC(C(=O)NCCc4ccccc4)CC3)cc2NC1=O (stereo unspecified) the results were PLC-beta3 inh -7, ADAM17 inh -1, ADAM10 inh 9, PLC-gamma1 inh -1 and Rce1 inh inactive.
For COc1ccc(NC(=O)C(OC(=O)c2cnc(C)cn2)c2ccccc2)cc1Cl (stereo unspecified) the results were PLC-beta3 inh 0, ADAM17 inh 0, ADAM10 inh 1, PLC-gamma1 inh 9 and Rce1 inh inactive.
CCOc1ccc2nc(C)cc(Nc3cccc([N+](=O)[O-])c3)c2c1 was read as PLC-beta3 inh 8, ADAM17 inh 7, ADAM10 inh 9, PLC-gamma1 inh 11*, Rce1 inh inactive, PLCgamma1 ctr -2 and PLCbeta3 conf -1.
`CCCCOc1ccc(C(=O)NC2CCCCN(Cc3cccc(C(F)(F)F)c3)C2=O)cc1` (stereo unspecified) gave PLC-beta3 inh 6, ADAM17 inh 1, ADAM10 inh 5, PLC-gamma1 inh 10*, PLCgamma1 ctr 3 and PLCbeta3 conf 2.
For CCOC(=O)C1CCN(C(=O)c2cc3c(=O)n4cccc(C)c4nc3s2)CC1 the results were PLC-beta3 inh -103, ADAM17 inh -79, ADAM10 inh -252, PLC-gamma1 inh -61 and Rce1 inh inactive.
For CCCCNC(=O)C1(C)CCCCN1C(=O)c1ccc2sccc2c1 (stereo unspecified) the results were PLC-beta3 inh 0, ADAM17 inh 2, ADAM10 inh 2 and PLC-gamma1 inh 4.
`COc1ccc(-c2cc(-c3ccc(OC)cc3)[nH]n2)cc1` gave PLC-beta3 inh -3, ADAM17 inh 2, ADAM10 inh -4, PLC-gamma1 inh 2 and Rce1 inh inactive.
For CCCCc1ccc(S(=O)(=O)NC(=O)C2(C)CCN2C(=O)CCc2cccs2)cc1 (stereo unspecified) the results were PLC-beta3 inh -7, ADAM17 inh -1, ADAM10 inh -1 and PLC-gamma1 inh -6.
Screening COc1ccc(CCN(C)C(=O)CCNC(=O)c2ccc(Br)cc2)cc1OC returned PLC-beta3 inh 3, ADAM17 inh -2, ADAM10 inh 5, PLC-gamma1 inh 11*, Rce1 inh inactive, PLCgamma1 ctr -3 and PLCbeta3 conf 1.
For C[C@H](CO)N1C[C@H](C)[C@@H](CN(C)S(=O)(=O)c2ccc(F)cc2)Oc2c(NC(=O)Nc3ccc(C(F)(F)F)cc3)cccc2C1=O the results were PLC-beta3 inh 5, ADAM17 inh 6, ADAM10 inh 14 and PLC-gamma1 inh 2.
